# Test results from ChEMBL document CHEMBL3988442, “University of Dundee, Small-Polar-MMV Screening Library” (2021).
# The whole screen tested about 38,000 compounds, of which about 1,200 (3.2%) showed an effect of 50% or more. The median lay at about -58%. The sample holds strong results, similar compounds and a random draw of the others, so the mix is not that of the screen.
# System: Plasmodium falciparum
# Test: Calibr Malaria Delayed Death Assay SOP
# Format: functional, organism-based
# Parameters: scale not given: in the data most compounds retested in dose-response had high values
# Details: concentration 4.99e-06 (unit not given; other assays of the set use mol/L)
row,Compound,Percent Effect [%]
1,CNc1ncc(CN(C)c2nc(C3CCCC3)nc3c2cnn3C)cn1,-13.34
2,O=C(Cn1cnnn1)NC(c1ccccc1)c1ccc2c(c1)CCCO2 (stereo not drawn),-75.22
3,Cc1cc(Br)ccc1C(=O)NCCN1CCCCCC1,28.4
4,O=C(C[C@@H]1COC[C@H]2CN(Cc3cccnc3)C[C@@H]12)N1CCOCC1.O=C(O)C(F)(F)F.O=C(O)C(F)(F)F,-46.72
5,COCCN(C)C[C@@H]1CN(C(=O)c2cccc(Cl)c2)C[C@@H]1CO,-171.8
6,CCN1CCn2cc(CNC(=O)c3cnn(C)c3)nc2C1.O=C(O)C(F)(F)F.O=C(O)C(F)(F)F,-97.9
7,Cc1cnc2c(S(=O)(=O)NCC3CC3)cccc2c1,-114.6
8,O=C1c2cnc(N3CCCCC3)nc2CN1c1ccc2c(c1)OCO2,-196
9,CC(C)[C@@H]1CN(CCOc2ccc(Cl)cc2)C[C@H]1NS(C)(=O)=O,45.65
10,Cc1nn(C)cc1-c1cc(C(F)(F)F)nc(NC2CCCCC2)n1,-100.7
11,CCOc1ccc(S(=O)(=O)N(CCOC)Cc2ccncc2)cc1F,-28.24
12,CN1CC[C@H](N(Cc2ccccc2)C2COC2)C[C@H](O)C1,43.99
13,O=C(NCCN1CCOC1=O)c1cnc(-c2cccnc2)nc1,-89.05
14,Cc1nc(N2CCN(C(=O)NCc3cscn3)CC2)sc1C,-173
15,O=C(Nc1ccncc1)NC1CCN(c2ccccc2OC(F)F)C1 (stereo not drawn),64.77
16,CN(C)CC1(O)CCCN(c2noc(-c3ccccc3)n2)CC1 (stereo not drawn),-4.701
17,Cc1nc2ccnn2c(C)c1CCC(=O)N1CCN(CCO)CC1,-40.17
18,CCNS(=O)(=O)c1cccc(CSC)c1,-125.2
19,COc1coc(C(=O)Nc2nc(-c3ccncc3)cs2)cc1=O,-115.6
20,CCc1cc(NCCCOC2CCCC2)ncn1,-19.37
21,O[C@@]1(CN2CCN(Cc3ccncc3)CC2)CCCN2CCCC[C@@H]21,-71.07
22,CCn1ncnc1CN1CCc2[nH]cnc2C1Cc1ccccc1 (stereo not drawn),-69.64
23,C1CC(CO[C@@H]2CC[C@H]3[C@H]2OCCN3CC2CCOCC2)CCO1.O=C(O)C(F)(F)F,-39.09
24,COc1ccc(OC)c(Nc2nc3c(C)nn(C)c3c(=O)n2C)c1,-88.36
25,COc1ccccc1CC(C)CC(=O)NC(C)C (stereo not drawn),-116.6

row,Compound,Percent Effect [%]
1,Cc1ccc(CN(CCN(C)C)C(=O)Nc2ccc(C)c(C#N)c2)s1,40.03
2,CCc1nc(C)sc1CN1CC[C@@](O)(C2CC2)[C@H](C)C1,-41.51
3,COc1ncccc1CNC1CCc2c(ccc(=O)n2CC2CC2)C1.O=C(O)C(F)(F)F.O=C(O)C(F)(F)F (stereo not drawn),-69.76
4,COCC[C@]1(O)CCN(c2ncc(Cl)cc2F)C[C@H]1C,-23.85
5,O=C(C1CCCC1)N1CCC(C2CCN(Cc3ccc(Cl)cc3)C2)CC1 (stereo not drawn),62.77
6,NC(=O)c1cc(NC(=O)NCCc2cc(F)cc(F)c2)ccc1F,-73.47
7,Fc1cccc(OC2CCN(CCn3cc4ccccc4n3)CC2)c1,-79.08
8,O=C(Nc1cccnc1-n1cc(Cl)cn1)C1CCCCC1,-29.97
9,CC(C)n1nc(CN2CCCC2)c2c1CN(CC1CC1)CC2.O=C(O)C(F)(F)F.O=C(O)C(F)(F)F,54
10,COCCN1CCCCC12CC(=O)N(c1ccccc1OC)C2.O=C(O)C(F)(F)F (stereo not drawn),-87.11
11,CC(C(=O)Nc1cc(F)ccc1F)N1CCN(Cc2ncc[nH]2)CC1 (stereo not drawn),-135.8
12,O=S1(=O)c2ccccc2OCC2(CCN(CCO)CC2)CN1CC1CC1,76.86
13,CC(C)CC(=O)N1CCC2(CC1)OC(C(N)=O)Cn1ccnc12.O=C(O)C(F)(F)F (stereo not drawn),-41.43
14,Cn1ccnc1-c1ccc(NCc2cn3c(n2)SCC3)nn1,-229.6
15,CCN1CCC(CNC(=O)c2cc(Cl)c[nH]2)CC1,-105.8
16,CSCCC(CO)NC(=O)c1ccc2[nH]/c(=N\S(C)(=O)=O)sc2c1 (stereo not drawn),-143.2
17,COc1cc(N2C[C@H](C(=O)N3CCCC3)[C@@H]3CCO[C@@H]3C2)ncn1,-18.3
18,CN(Cc1ccncc1)CC1CCCN(CCc2ccc(Cl)cc2)C1 (stereo not drawn),-30.31
19,Cc1nccn1CCCC(=O)N1CCC2(CCC(=O)N(C(C)C)C2)CC1,-32.26
20,Cc1ccc(CN2CCN(CC(=O)Nc3ccc4nsnc4c3)CC2)o1,-102.5
21,COc1ccc(CNC(C)c2ccccc2Cl)c(OC)c1OC.Cl (stereo not drawn),74.88
22,CCOC(=O)N1CCC2(CCCN(C3CCOCC3)C2=O)C1 (stereo not drawn),-44.33
23,COc1ccc(OCC2CCCN(c3nc(CO)cs3)C2)cc1 (stereo not drawn),-52
24,CCC(c1ccc(F)cc1)S(=O)(=O)CCO (stereo not drawn),-152
25,Cc1nc(N)ccc1CC1COc2ccccc2C1 (stereo not drawn),39.32

row,Compound,Percent Effect [%]
1,O=C(O)C(F)(F)F.c1cncc(N2CCC3(CCCN(c4ccncc4)C3)CC2)c1,46.04
2,Cc1cc(CN2CCC3(CC2)CC(Nc2ncccn2)CO3)nn1C.O=C(O)C(F)(F)F (stereo not drawn),-11.8
3,CCN1CCOC(CNCc2ccccn2)C1 (stereo not drawn),-142.7
4,Cc1ccc(CN2CCC3(CCCN(C(=O)N(C)C)C3)C2)cc1 (stereo not drawn),-64.1
5,Cc1ncoc1C(=O)N1CCOC(CC2CCCCC2)C1 (stereo not drawn),-117.2
6,CC(=O)c1cccc(S(=O)(=O)NCCNC(=O)c2snnc2C)c1,-10.04
7,Cc1nc(C2CCCN(C(=O)c3cc(-c4ccccc4)[nH]n3)C2)no1 (stereo not drawn),-103.7
8,c1ccc(Cn2cc(CNc3ncnc4c3CCNCC4)cn2)cc1,-75.72
9,CCCc1nnsc1C(=O)NCC(O)c1ccc(SC)cc1 (stereo not drawn),-63.08
10,CCc1ccc2nc(NCCCN(CCO)CCO)cc(C)c2c1,83.32
11,Cn1cc(CN2CCOC3(CCCN(c4cccc(F)c4)C3)C2)cn1.O=C(O)C(F)(F)F.O=C(O)C(F)(F)F (stereo not drawn),-10.6
12,CC(C)(C)c1ccc(C(=O)C2CCCN(C(=O)CNS(C)(=O)=O)C2)cc1 (stereo not drawn),-75.07
13,CCOCc1nc(N2CCCC2)sc1C(=O)NCc1ccco1,-71.71
14,CC(C)Oc1ncnc2c1CCN(Cc1ccoc1)CC2.O=C(O)C(F)(F)F,29.43
15,COc1nccc(N2CC[C@@H](N3CCC(O)CC3)[C@H](O)C2)c1C#N,-80.42
16,COCc1nn(C(C)C)c2c1CCN(Cc1ccc(C)o1)C2.O=C(O)C(F)(F)F,-30.71
17,Nc1ncncc1-c1noc([C@@H]2CCCN2CCCc2ccccc2)n1,-66.01
18,COc1ccc2c(c1)OCC(CNC(=O)c1cc(C(C)C)on1)C2 (stereo not drawn),-29.19
19,Cc1csc2ncnc(N3CCCC(Cn4cc(C(C)(C)O)nn4)C3)c12 (stereo not drawn),-82.82
20,COCCN(C/C=C/c1ccccc1)Cc1nccs1,-11.48
21,Cc1noc(C)c1CN1CCc2ncnc(-c3cnn(C)c3)c2CC1.O=C(O)C(F)(F)F,-17.12
22,Cc1cc(Cl)cc(C)c1CNC1CCN(CC(=O)N(C)C)CC1,52.71
23,CN(C)Cc1nnc2n1CCN(Cc1ccccn1)CC2,-1.592
24,O=C(O)C(F)(F)F.O=C(O)C(F)(F)F.O=C(O)c1c(-c2cncnc2)ncc2c1CCN(Cc1ccco1)C2,-132.8
25,O=C1CC(c2ccc(F)cc2)c2cnn(C3CCCC3)c2N1 (stereo not drawn),-115.7

row,Compound,Percent Effect [%]
1,Cc1nc[nH]c1CN1CCN(C(=O)CN2CCCC2)[C@H]2CS(=O)(=O)C[C@H]21,-125.3
2,O=C(c1cccc2cn[nH]c12)N1CCCC1c1noc(C2CC2)n1 (stereo not drawn),-53.04
3,CN(C(=O)CCc1ccncc1)C1CCCN(CCc2ccccc2)C1 (stereo not drawn),-32.08
4,COc1ccc(CN2CCC(C(N)=O)CC2)cc1SC(F)(F)F,63.84
5,CCCN1CCC(N2CCOC(Cc3cccc(OC)c3)C2)CC1 (stereo not drawn),-127.7
6,Cc1c(C(=O)N2CCN(C)CC2)n(C)c2ccc(Cl)cc12,-1.924
7,CCCc1nc(N2CCCC(CCOC)C2)c2cnn(C)c2n1 (stereo not drawn),-84.44
8,Cc1noc(C)c1CS(=O)(=O)CC(=O)N1CCc2sccc2C1,-29.06
9,CC(C)N(C)CCC(=O)N1CCCC(c2ccc(C(=O)O)cc2)C1 (stereo not drawn),-175.3
10,O=C([C@@H]1CCO[C@@H]2CCN(CC3CC3)C[C@H]21)N1CCCCO1,-73.92
11,CC(C)n1ncc2c1NC(=O)CC21C(=O)Nc2c(Cl)ccc(Cl)c21 (stereo not drawn),83.19
12,COc1cccc(CN2CCCCCC2c2cccc(F)c2)c1O (stereo not drawn),55.91
13,CN(Cc1ccccc1OC(F)(F)F)C(=O)C1CC1,-112.4
14,CN1CCN(c2ccc(Cl)cc2NC(=O)c2ccco2)CC1,41.12
15,Cc1cc(C)nc(N(C)CCN(C)C2CCCC2)n1,27.63
16,CN(Cc1ccccc1)CC1CC2(CO1)CN(Cc1cnn(C)c1)C2 (stereo not drawn),50.64
17,CNC(=O)Cc1noc(Cc2cccc(Cl)c2)n1,-69.96
18,CC(C)NC(=O)C1CCN(C(C)C(=O)N2CCc3sccc3C2)CC1 (stereo not drawn),-19.38
19,CC(C)CN1CCCC2(CCN(c3ccc(C#N)cn3)C2)C1.O=C(O)C(F)(F)F (stereo not drawn),4.981
20,COCC(=O)N(Cc1cccc(C)c1)Cc1ccccc1OC,-1.416
21,CC(C)N1CCO[C@@H]2CN(S(=O)(=O)c3cccs3)CC[C@@H]2C1.O=C(O)C(F)(F)F,50.24
22,Cc1nnc(NC(=O)CN2CCOC(Cn3cccn3)C2)s1 (stereo not drawn),-152.2
23,Cc1nn(CC(=O)NCC2(C(N)=O)CCOCC2)c(C)c1Cl,-63.22
